Reference: PubChem BioAssay
Calls of active or inactive are those of the source.

How the values were obtained:
[1] = A549 cell viability effects, profiling panel, calcein-AM fluorescence, 48 h, basal (AID 1162); details: higher = more signal
[2] = adipocyte viability effects, profiling panel, cell-based, 3T3-L1 adipocytes, calcein-AM fluorescence, 48 h, basal (AID 1163); details: 3T3-L1 adipocytes viability, higher = more signal
[3] = HepG2 cell viability effects, profiling panel, calcein-AM fluorescence, 48 h, basal (AID 1164); details: higher = more signal
[4] = MM1S cell viability effects, profiling panel, calcein-AM fluorescence, 48 h, basal (AID 1165); details: higher = more signal;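 note: viability of MM1S multiple myeloma cells under basal unstimulated conditions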
[5] = basal RPMI8226 viability, no added stimulus, profiling panel, cell-based, calcein-AM fluorescence, 48 h, PK04 Diversity Set (AID 1166); details: RPMI8226 myeloma viability, higher = more signal;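 note: cells grown under basal conditions without added stimulus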
[6] = basal HepG2 mitochondrial membrane potential changes, profiling panel, cell-based, JC-1 fluorescence, 24 h, 100 nL compound (AID 1167); details: higher = more signal
[7] = basal 3T3-L1 adipocyte mitochondrial potential changes, profiling panel, cell-based, JC-1 fluorescence, 3T3-L1 adipocytes, 24 h, 100 nL compound (AID 1168); details: JC-1 mitochondrial fluorescence, higher = more signal, called active from +8 up or from −8 down
[8] = basal RPMI8226 mitochondrial membrane potential changes, profiling panel, cell-based, JC-1 fluorescence, 24 h, 100 nL compound (AID 1169); details: RPMI8226 myeloma, JC-1 mitochondrial potential fluorescence, higher = more signal
[9] = basal MM1S mitochondrial membrane potential changes, profiling panel, cell-based, JC-1 fluorescence, 24 h, 100 nL compound (AID 1170); details: higher = more signal
[10] = A549 lung cancer cell viability effects, profiling panel, resazurin fluorescence, 24 h, PK04 Diversity Set (AID 1171); details: higher = more signal, called active from +8 up or from −8 down
Note: test concentration not given here.

| Structure (SMILES) | z-score [1] | z-score [2] | z-score [3] | z-score [4] | z-score [5] | z-score [6] | z-score [7] | z-score [8] | z-score [9] | z-score [10] |
| --- | --- | --- | --- | --- | --- | --- | --- | --- | --- | --- |
| CC(CCC(=O)OC[C@H]1O[C@H](C#Cc2ccccc2)C=C[C@@H]1Oc1ccc(C)cc1)=NOC[C@@H](C)[C@H](OCc1ccccc1)C(C)C | -0.284 | 0.0487 | -0.489 | -1.44 | 0.164 | -0.043 | -1.77 (inactive) | 1.06 | -0.327 | 0.865 (inactive) |
| CCC1=NOC(CCC2CC(OC(=O)NCc3cccc4c3OCO4)CC3(CCCC(COC(=O)NCCc4ccc(Cl)cc4)O3)O2)C1 (stereo not given) | -0.584 | -0.55 | -0.303 | 0.396 | -0.961 | -0.803 | 0.453 (inactive) | 0.0772 | -0.398 | 0.137 (inactive) |
| O=C1C2=CC[C@H]3C(=O)N(c4ccc(F)cc4F)C(=O)[C@H]3[C@H]2[C@H](O)[C@@H]2O[C@H]12 | -0.463 | -0.438 | 0.0658 | -0.486 | -0.397 | -0.276 | -0.191 (inactive) | 0.0423 | 0.556 | -0.0843 (inactive) |
| C[C@@H](c1ccccc1)N1C(=O)[C@H]2[C@H]3[C@H](O)[C@H](O)CC(=NNC(=O)OCc4ccccc4)[C@@H]3CC[C@H]2C1=O | -0.18 | -0.506 | -0.468 | 0.399 | -0.253 | -0.604 | -0.762 (inactive) | 0.102 | -0.998 | -0.427 (inactive) |
| O=C1[C@H]2[C@H]3[C@H](O)[C@H](O)CC(=NOC[C@@H](O)COCc4ccco4)[C@@H]3CC[C@H]2C(=O)N1c1cccc(Oc2ccccc2)c1 | -0.382 | -0.454 | -1.19 | -0.163 | 0.0958 | -0.0749 | -0.785 (inactive) | 0.688 | -0.105 | 0.0561 (inactive) |
| O=C1[C@H]2[C@H]3[C@H](O)[C@H](O)CC(=NOC[C@@H](O)COCc4ccco4)[C@@H]3CC[C@H]2C(=O)N1Cc1ccc2c(c1)OCO2 | 0.751 | 0.0548 | 0.579 | 0.477 | 0.677 | 1.07 | 0.231 (inactive) | 0.727 | -1.18 | 0.178 (inactive) |
| CCOC(=O)CCN1C(=O)[C@H]2[C@H]3[C@H](O)[C@H](O)CC(=NOCC=C(C)CCC=C(C)C)[C@@H]3CC[C@H]2C1=O | -0.0606 | -0.218 | -0.124 | 0.232 | -0.0685 | -0.651 | -0.204 (inactive) | -0.225 | -0.251 | -0.23 (inactive) |
| CCc1cc2c(nc1CC)CCN(CCC(C)=NOC[C@@H](C)[C@H](OCc1ccccc1)C(C)C)C2 | 1.58 | 0.546 | 1.43 | -2 | -0.584 | 2 | 1 (inactive) | 0.278 | 0.486 | -0.445 (inactive) |
| C[C@@H]1C=CCC(=O)OC[C@H](C)C(=O)N[C@@H](Cc2ccccc2)C(=O)OC1 | -0.88 | 2.49 | 0.499 | -0.295 | -0.371 | 0.662 | 0.55 (inactive) | 0.803 | 0.382 | 0.168 (inactive) |
| CCOC(=O)CCN1C(=O)[C@H]2[C@H]3[C@H](O)[C@H](O)CC(=NNC(=O)OCc4ccccc4)[C@H]3CC[C@H]2C1=O | 0.391 | 1.33 | -0.222 | 0.357 | -0.0554 | -0.952 | -0.223 (inactive) | -0.0449 | 0.435 | -0.367 (inactive) |
| CC(C)[C@@H](OCc1ccccc1)[C@H](C)CON=C1[C@H]2CCn3c(=O)n(-c4ccccc4)c(=O)n3[C@H]2[C@H](O)[C@@H]2O[C@H]12 | -0.27 | -0.104 | -1.31 | -2.72 | -2.22 | -2.12 | 0.197 (inactive) | -0.654 | -0.375 | -1 (inactive) |
| CCOC(=O)CCN1C(=O)[C@H]2[C@H]3[C@H](O)[C@H](O)CC(=NNC(=O)OCc4ccc(OC)cc4)[C@H]3CC[C@H]2C1=O | -0.185 | -0.385 | -0.0426 | -0.885 | -0.87 | -0.146 | -0.447 (inactive) | -0.207 | -0.387 | -0.495 (inactive) |
| C=C(C)C(=O)OC[C@H]1CN2[C@@H](CC[C@@H](C)[C@@H]2c2ccc(Br)cc2)C(=O)O1 | 0.824 | 0.278 | 1.33 | 0.244 | -1.34 | 0.393 | -0.142 (inactive) | -0.521 | -0.197 | 0.634 (inactive) |
| COC(=O)[C@H](C)NC(=O)CCC1CC(OC(=O)NCCc2ccc(F)cc2)CC2(CCCC(COC(=O)NCCOc3ccccc3)O2)O1 (stereo not given in full) | 0.401 | -0.506 | 0.696 | 0.546 | -0.475 | 1.17 | 0.00171 (inactive) | 0.606 | -0.0736 | 0.579 (inactive) |
| O=C1C2=CC[C@H]3C(=O)N(C4CCCCC4)C(=O)[C@H]3[C@H]2[C@H](O)[C@@H]2O[C@H]12 | -3.85 | 1.13 | -4.38 | -3.05 | -3.91 | 0.771 | 2.71 (inactive) | -1.02 | -2.83 | -2.67 (inactive) |
| CN1CCc2nc(-c3ccccc3)c(-c3ccccc3)cc2C1 | -0.244 | 0.665 | 0.135 | 0.33 | 0.455 | 0.25 | -0.53 (inactive) | 0.344 | -0.201 | 0.752 (inactive) |
| CCCNC(=O)OC[C@H]1O[C@H](CCON=C[C@@H](NS(=O)(=O)c2ccc(C)cc2)[C@H](C)C=CCC(=O)OC)C=C[C@@H]1Oc1ccc(OC)cc1 | -0.321 | 0.973 | -1.18 | -0.0312 | -0.773 | 0.421 | -2.4 (inactive) | -0.806 | 0.364 | 0.141 (inactive) |
| CCO[C@H](c1cc(OC)cc([N+](=O)[O-])c1OC)[C@H](C)[C@@H](OC)[C@H](C)C=CCC(=O)OC | 0.207 | -0.402 | 0.513 | 0.0601 | 0.824 | -0.524 | -0.476 (inactive) | -0.441 | -0.236 | 0.319 (inactive) |
| CCN1C(=O)[C@H]2[C@H]3[C@H](O)[C@H](O)CC(=NO[C@@H]4O[C@H](COC(C)=O)[C@@H](OC(C)=O)[C@H](OC(C)=O)[C@H]4OC(C)=O)[C@@H]3CC[C@H]2C1=O | 0.13 | -0.81 | -0.145 | -1.29 | -1.05 | -0.611 | -1.51 (inactive) | 0.69 | -0.654 | -0.959 (inactive) |
| O=C1C[C@@H](O)[C@@H](O)[C@@H]2[C@@H]3C(=O)N(c4ccc(F)cc4F)C(=O)[C@@H]3CC[C@H]12 | -0.529 | 1.42 | 0.0181 | -0.141 | -0.0202 | -0.541 | -0.922 (inactive) | 0.0715 | 0.448 | -0.715 (inactive) |
| O=C1[C@H]2[C@H]3[C@H](O)[C@H](O)CC(=NO[C@@H]4O[C@H](CO)[C@@H](O)[C@H](O)[C@H]4O)[C@H]3CC[C@H]2C(=O)N1C[C@@H]1CCCO1 | 0.676 | -0.568 | 0.184 | 0.7 | 0.269 | 0.607 | 0.572 (inactive) | 0.39 | -1.13 | -0.6 (inactive) |
| CCN1C(=O)[C@H]2[C@H]3[C@H](O)[C@H](O)CC(=NO[C@@H]4O[C@H](CO)[C@@H](O)[C@H](O)[C@H]4O)[C@H]3CC[C@H]2C1=O | 0.212 | -0.158 | 0.298 | -0.0327 | -0.982 | -0.68 | -1.21 (inactive) | 0.0397 | 0.652 | 0.14 (inactive) |
| COC(=O)CC=C[C@@H](C)[C@@H](C=NOC(C)CN1CCCCc2nc(C)c(C)cc21)OC (stereo not given in full) | -0.165 | -0.213 | -0.0272 | -1.74 | -0.444 | -0.254 | -0.142 (inactive) | -0.497 | 0.444 | 0.0399 (inactive) |
| C[C@H]1CC[C@@H](C(=O)O)N[C@@H]1c1cccc(N2CCCC2=O)c1 | 0.594 | -0.115 | 0.652 | 0.149 | -1.12 | 1.66 | 0.574 (inactive) | 0.468 | -0.436 | 0.0065 (inactive) |
| CC(CCC(=O)OC[C@H]1O[C@H](C#Cc2ccccc2)C=C[C@@H]1Oc1ccc(C)cc1)=NOC(C)CN1CCCc2nc(C)c(C)cc21 (stereo not given in full) | -0.177 | -0.271 | 0.267 | -2.18 | -1.39 | 0.542 | -2.38 (inactive) | -0.7 | -0.74 | -0.719 (inactive) |
| COC(=O)[C@H](C)NC(=O)CCC1CC(OC(=O)NCc2cccc3ccccc23)CC2(CCCC(COC(=O)NCc3ccccc3)O2)O1 (stereo not given in full) | 0.217 | 0.2 | -0.653 | 0.621 | 0.769 | 1.46 | 0.818 (inactive) | 0.662 | -0.845 | 2.64 (inactive) |
| CCCCOC(OCCCC)C(O)CSc1ccc2ccccc2c1 (stereo not given) | -1.28 | -0.809 | 0.0428 | -2.77 | -1.04 | -0.36 | -0.239 (inactive) | 0.591 | -0.285 | -0.911 (inactive) |
| CCN1C(=O)[C@H]2[C@H]3[C@H](O)[C@H](O)CC(=NOCC(C)C)[C@H]3CC[C@H]2C1=O | -0.124 | -0.574 | -0.391 | 0.199 | 0.286 | -0.584 | -0.977 (inactive) | 0.0664 | -0.86 | -0.348 (inactive) |
